Screening results from PubChem.
Mtb MbtI inh – inhibitors of Mycobacterium tuberculosis siderophore enzyme MbtI; inhibition, % (concentration not given with the values); P9WFX0; 100,000 tested, 0.89% active; purified MbtI enzyme, fluorescence intensity read-out; AID 493033; in the data active = inhibition mostly above about 56%, no sharp cut-off; inactive = mostly below about 77%
PV pol inh – poliovirus RNA polymerase inhibition; % elongation, % (compound at 16.7 µg/mL); P03300; AID 588519; 150,000 tested, 0.66% active; poliovirus polymerase elongation, fluorescence polarization; active compounds read low; in the data active = % elongation below about 90%
Target sequence (P03300 1749-2209 limits assumed): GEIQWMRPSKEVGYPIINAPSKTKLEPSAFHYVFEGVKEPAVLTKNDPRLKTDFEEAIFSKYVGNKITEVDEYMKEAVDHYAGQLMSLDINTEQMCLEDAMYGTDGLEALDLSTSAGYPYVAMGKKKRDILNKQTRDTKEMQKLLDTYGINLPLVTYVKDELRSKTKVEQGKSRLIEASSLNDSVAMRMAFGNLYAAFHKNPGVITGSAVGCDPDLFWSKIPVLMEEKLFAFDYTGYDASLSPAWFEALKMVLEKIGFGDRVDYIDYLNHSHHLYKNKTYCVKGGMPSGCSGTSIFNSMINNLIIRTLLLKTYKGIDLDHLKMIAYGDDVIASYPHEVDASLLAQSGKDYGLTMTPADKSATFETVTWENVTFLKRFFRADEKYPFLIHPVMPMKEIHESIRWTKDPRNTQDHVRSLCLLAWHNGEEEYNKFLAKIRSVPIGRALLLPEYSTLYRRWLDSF
MenB inh – inhibitors of Mycobacterium tuberculosis MenB enzyme; P9WNP5; 100,000 tested, 0.43% active; inhibition, % (no concentration beside the values); MenB enzyme assay, absorbance read-out; in the data active = inhibition above about 21%, passing the limit was not always enough
* hit, by the source's call; nt = not tested or not shown. Rows were chosen to be rich in hits. Some 1.5% of all compounds tested hit in one or more screens of this group.

SMILES	Mtb MbtI inh	PV pol inh	MenB inh
O=C(CN1C(=O)CCc2ccccc21)NC1CCCCC1	7	101	10
CCCCC1CCC(C(=O)O)CC1 (stereo not given)	-7	101	nt
COc1ccccc1-c1cc(C(=O)Nc2sc3c(c2C#N)CCCC3)no1	nt	82*	nt
CCN1CCCC1CNS(=O)(=O)c1ccc(F)cc1F (stereo not given)	3	104	10
CCCN(CCC)S(=O)(=O)c1cccc(S(C)(=O)=O)c1	-12	101	-17
O=C(Cn1cnc2ccccc21)NC1CCCC1	5	101	33*
Cc1ccc(/C(O)=C(\C#N)c2nc3ccccc3s2)cc1C	9	100	4
O=S(=O)(c1ccc(Br)cc1)N1CCNCC1	nt	104	6
O=C(CCC(=O)c1ccc(F)cc1)c1ccc(F)cc1	-13	105	3
COc1ccc(NC(=O)c2oc3ccccc3c2NC(=O)Cc2coc3ccc(C)cc23)cc1	nt	119	nt
O=C(CSc1cccc[n+]1[O-])N1c2ccccc2Sc2ccccc21	-4	100	nt
O=S(=O)(c1cccc(Cl)c1Cl)N1CCN(c2ncccn2)CC1	4	106	-3
CCCn1c2c(c(O)c(C(=O)Nc3ccccc3F)c1=O)CCCC2	-3	101	48*
Cc1nnc(SCC(=O)N2CCCC2)s1	-3	103	-25
COc1ccc(C(C(=O)Nc2ccc(C(C)C)cc2)N(Cc2ccco2)C(=O)c2cnccn2)cc1 (stereo not given)	0	nt	nt
O=C1c2ccccc2C(=O)N1CC1=NCCc2ccccc21	-3	103	-1
O=S1NN(c2ccccc2)S(=O)NN1c1ccccc1 (stereo not given)	7	72*	-68
CCN(C(=O)c1cnc2sccn2c1=O)c1ccccc1	4	101	-13
COC(=O)c1c(NC(=O)COc2ccc(Cl)cc2C)sc2c1CCCCC2	nt	85*	nt
COc1cccc(C=C2C(=O)N(C)C(=S)N(C)C2=O)c1OC	93*	95	-76
Cc1cc2nc3c(=O)[nH]c(=O)nc-3n(C(O)C(O)C(O)C(O)CO)c2cc1C (stereo not given)	8	73	-90
CCOC(=O)c1c(NC(=O)c2ccc(S(=O)(=O)N3CCCC(C)C3)cc2)sc2c1CC(C)(C)NC2(C)C (stereo not given)	nt	102	nt
COCCn1c(C)cc(O)c(C(c2ccccc2)N2CCN(c3ccccc3)CC2)c1=O (stereo not given)	nt	85*	nt
O=C1NC(=S)N(c2ccccc2)C(=O)/C1=C\c1ccoc1	69*	107	-21
Oc1cccc(-c2nc(-c3ccccc3)c3ccccn23)c1	5	89*	nt
SMILES	Mtb MbtI inh	PV pol inh	MenB inh
O=c1c(Cl)c[nH]n(-c2ccccc2)c1=O	8	100	8
NC(=S)NN=C1CCCCC1	-3	101	-38
O=S(=O)(Nc1nc2ccccc2nc1N1CCCC1)c1ccccc1	-6	102	-16
Cc1cc(C)n(-c2ccc(N/N=C(/C#N)S(C)(=O)=O)cc2)n1	9	102	-179
CC(C)=CC(=O)Nc1nnc(-c2ccccc2)s1	52	101	-49
CCOc1ccc(NC2=NC(C(=O)NCc3ccccc3)CC(=O)N2)cc1 (stereo not given)	nt	109	-1
CC1NC(=O)C(C#N)=C(SCc2ccccc2)S1 (stereo not given)	11	105	0
Cc1ccc(OC(=O)NC2(C(F)(F)F)Oc3ccccc3O2)cc1	0	103	-10
CN1/C(=C/c2cccc[n+]2C)C=Cc2ccccc21	3	87*	-84
O=C(O)c1cccnc1SC1CC(=O)N(C2CCCC2)C1=O (stereo not given)	-4	99	0
NNc1nc2ccccc2s1	-7	104	nt
CC(C)Nc1nc(NC(C)C)nc(C(N)=O)n1	5	100	35*
N#Cc1c2c(c(-c3ccccc3)[nH]c1=S)CCCC2	51*	101	-22
CC(=O)Nc1ccc2c(c1)C1C=CCC1C(C(=O)O)N2 (stereo not given)	9	nt	nt
Cc1nc(C(=O)Nc2ccc(Cl)cc2)sc1C(=O)Nc1ccc(Cl)cc1	64*	69*	5
O=C(Nc1ccc(Cl)cc1Cl)c1c(O)c2c(n(Cc3ccco3)c1=O)CCCC2	nt	103	-3
COC(=O)c1c(-c2cccs2)csc1NC(=O)c1cc(OC)cc(OC)c1	nt	71*	nt
CCCCN(CC)C(=O)CSc1nc2n[nH]c(C)c2c(=N)n1-c1cccc(Cl)c1	nt	99	nt
CC(C)C(C(=O)O)N1C(=O)/C(=C/C=C/c2ccco2)SC1=S (stereo not given)	9	109	-274
Nc1cccc2c1C(=O)N(C(=O)/C=C/c1cccc(F)c1)C2=O	12	82*	-36
CCN1C(=O)CC(OC(C)=O)C1=O (stereo not given)	66*	103	-17
